# From ChEMBL document CHEMBL3988442, “University of Dundee, Small-Polar-MMV Screening Library” (2021)
# About 1,000 (1.4%) of roughly 69,000 compounds showed an effect of 50% or more. The sample holds strong results, similar compounds and a random draw of the others, so the mix is not that of the screen.
# Tested on: Leishmania donovani
# Test: Leishmania intramacrophage assay
# Assay type: functional, organism-based
# Parameters: scale not given: in the data most compounds retested in dose-response had high values
smiles,measurement,setting,value
NCCc1n[nH]c(=O)n1-c1cccc2ccccc12,Percent Effect,"30.3 µM, […]",-1.188%
COc1ccc2nnc(CCCC(=O)NCc3ccccc3F)n2n1,Percent Effect,"30.3 µM, […]",59.63%
COc1ccc2nnc(CCCC(=O)NCc3ccccc3OC)n2n1,Percent Effect,"30.3 µM, […]",-10.21%
COc1ccc2nnc(CCCC(=O)NCc3ccccc3)n2n1,Percent Effect,"30.3 µM, […]",-8.358%
Cn1nccc1CNC(=O)CCn1nc(C(F)(F)F)cc1C1CC1,Percent Effect,"30.3 µM, […]",-48.51%
CCc1c(C)nc(-n2nc(C3CC3)cc2NC(C)=O)[nH]c1=O,Percent Effect,"30.3 µM, […]",18.69%
Cc1cc(=O)[nH]c(-n2nc(-c3cccs3)cc2N)n1,Percent Effect,"30.3 µM, […]",-7.901%
CC(C)c1cc(=O)[nH]c(C(C)(C)N)n1.Cl,Percent Effect,"30.3 µM, […]",-1.615%
Cc1cc(=O)[nH]c(-n2nc(-c3ccccc3)cc2N)n1,Percent Effect,"30.3 µM, […]",15.58%
CCCc1cc(=O)[nH]c(-c2cccc(CN3CCCCCC3)c2)n1,Percent Effect,"30.3 µM, […]",-12.61%
CC(=O)Nc1cc(C2CC2)nn1-c1nc(C)c(C)c(=O)[nH]1,Percent Effect,"30.3 µM, […]",-16.88%
Cc1nc(-n2nc(C3CC3)cc2NC(=O)C(C)C)[nH]c(=O)c1C,Percent Effect,"30.3 µM, […]",15.32%
CCCc1cc(=O)[nH]c(-n2nc(-c3cccs3)cc2N)n1,Percent Effect,"30.3 µM, […]",-5.205%
Cc1cc(=O)[nH]c(-n2nc(C3CC3)cc2N)n1,Percent Effect,"30.3 µM, […]",77.1%
CC(NC(=O)CCc1nc(C(C)(C)C)no1)c1nnc2n1CCC2 (centres undefined),Percent Effect,"30.3 µM, […]",10.79%
CNC(=O)CCS(=O)(=O)Cc1cc(Cl)c2c(c1)OCCO2,Percent Effect,30 µM,6.265%
O=C(CN1CCC(C(=O)c2cc(F)ccc2F)CC1)NC1CC1,Percent Effect,"30.3 µM, […]",20.49%
CNC(=O)C(NC(=O)CCc1cccc(OC2CCCC2)c1)C(C)C (centres undefined),Percent Effect,"30.3 µM, […]",1.65%
Cc1nsc(C(=O)NCCCc2ccccc2)n1,Percent Effect,"30.3 µM, […]",7.564%
Cc1nc(C2CCCN2C(=O)Cn2cncn2)no1 (centres undefined),Percent Effect,30 µM,21.12%
CCOC(=O)c1sc2ccsc2c1CNC(=O)COC,Percent Effect,30 µM,13.66%
O=C(NCC(O)c1ccoc1)Nc1cccs1 (centres undefined),Percent Effect,"30.3 µM, […]",10.34%
CCC(CC)(CCO)CNC(=O)c1ccon1,Percent Effect,"30.3 µM, […]",7.917%
CC(C)c1nn(C)c(N(C)C)c1CNCc1ccccc1CN(C)C,Percent Effect,"30 µM, 30.03 µM",50.34%
CC(C)c1nn(C)c(N(C)C)c1CNCc1ccccc1CO.Cl,Percent Effect,30 µM,5.046%
COCc1ccccc1CNCc1c(C(C)C)nn(C)c1N(C)C,Percent Effect,30 µM,21.29%
O=C1N(C2CCCCC2)CCCC12CCN(S(=O)(=O)c1cccnc1)C2 (centres undefined),Percent Effect,"30.3 µM, […]",18%
CC(C)NC(=O)[C@@H]1C[C@@H]2CCN(Cc3ccoc3)C[C@H]2O1.O=C(O)C(F)(F)F,Percent Effect,"30.3 µM, […]",11.62%
CNC(=O)[C@H]1C[C@@H]2CN(Cc3ccc(C)cc3)C[C@H]1O2.O=C(O)C(F)(F)F,Percent Effect,"30.3 µM, […]",47.12%
O=C(NCC1CC1)[C@H]1C[C@@H]2CCN(CCc3ccccc3)C[C@H]2O1.O=C(O)C(F)(F)F,Percent Effect,"30.3 µM, […]",-22.31%
O=C(NC1CCC1)[C@@H]1C[C@@H]2CCN(CCc3ccccc3)C[C@H]2O1.O=C(O)C(F)(F)F,Percent Effect,"30.3 µM, […]",-19.62%
CNC(=O)[C@H]1C[C@@H]2CN(Cc3ccccc3)C[C@H]1O2.O=C(O)C(F)(F)F,Percent Effect,"30.3 µM, […]",55.32%
CNC(=O)[C@H]1C[C@@H]2CN(Cc3cccc(C)c3)C[C@H]1O2.O=C(O)C(F)(F)F,Percent Effect,"30.3 µM, […]",36.09%
COCCNC(=O)[C@H]1C[C@@H]2CCN(CCc3ccccc3)C[C@@H]2O1.O=C(O)C(F)(F)F,Percent Effect,"30.3 µM, […]",34.91%
CNC(=O)[C@H]1C[C@@H]2CCN(CCc3ccccc3)C[C@@H]2O1.O=C(O)C(F)(F)F,Percent Effect,"30.3 µM, […]",53.78%
O=C(NC1CC1)[C@H]1C[C@@H]2CCN(CCc3ccccc3)C[C@H]2O1.O=C(O)C(F)(F)F,Percent Effect,"30 µM, 30.03 µM",7.043%
O=C(NC1CCCC1)[C@@H]1C[C@@H]2CCN(Cc3ccoc3)C[C@H]2O1.O=C(O)C(F)(F)F,Percent Effect,"30.3 µM, […]",62.18%
COCCNC(=O)[C@H]1C[C@@H]2CCN(CCc3ccccc3)C[C@H]2O1.O=C(O)C(F)(F)F,Percent Effect,"30.3 µM, […]",57.9%
O=C(NC1CC1)[C@@H]1C[C@@H]2CCN(Cc3ccoc3)C[C@@H]2O1.O=C(O)C(F)(F)F,Percent Effect,"30.3 µM, […]",29.69%
